FMDV inh – blocks foot and mouth disease virus. FMDV antiviral cell-based qHTS. Potency, µM (titrated, usually from 57.9 µM), for inactives: top-dose activity change, negative = inhibition, most hits filed as inhibitors. 410,000 tested, 1.2% active. AID 1159524; calls by dose curve; tested in HEK293T cells; also: read-out not given here; nearly all actives have a fitted effect of over 45% in size
Sm TGR inh – blocks Schistosoma mansoni thioredoxin glutathione reductase; purified TGR, DTNB reduction, TNB absorbance 405 nm; Potency, µM (series often up to 114 µM), without a hit: at the top dose activity change, negative = inhibition, hits mostly inhibitors; 360,000 tested, 3% active; also: nearly all actives have a fitted effect of over 60% in size
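Kinetic colorimetric format: TGR-catalysed, NADPH-driven DTNB reduction monitored via TNB absorbance. Enzyme dispensed at 20 nM; compound exposure 15 min at room temperature before reaction start.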
Lassa entry inh – Lassa virus entry inhibition. 300,000 tested, 1.2% active. Potency, µM (titrated, usually from 37.9 µM), for inactives: at the highest dose activity change, negative = inhibition, most hits filed as inhibitors. AID 540256. Lassa virus pseudotype entry inhibition, cell reporter; calls by dose curve; tested in HEK293 cells; also: nearly all actives have a fitted effect of over 50% in size
HCV inh – blocks hepatitis C virus; AID 651820; Potency, µM (series often up to 41.8 µM), without a hit: at the top dose activity change, negative = inhibition, hits mostly inhibitors; Huh7.5.1 HCVcc-Cre infection, luciferase reporter, 44 h; 340,000 tested, 3.4% active
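Whole-lifecycle infectious HCVcc-Cre system; cells 1,000/well, compound then virus (~0.5 moi) added 4 h after plating, 44 h culture. Luciferase read 15 sec following 15 min substrate incubation, room temp.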
MARV entry inh – Marburg virus entry inhibition; Marburg virus pseudotyped entry inhibition, cell reporter; Potency, µM (titrated, usually from 37.8 µM), inactives show at the top dose activity change, negative = inhibition, most hits filed as inhibitors; AID 540276; 300,000 tested, 1.8% active; calls by dose curve; tested in HEK293 cells
RE007 growth inh – less growth of the S. pombe RE007 Vpr strain. S. pombe RE007 Vpr strain, BacTiter-Glo ATP luminescence, 24 h. Potency, µM (doses to about 92.2 µM), without a hit: at the top dose activity change, negative = less growth, usual class: inhibitors. 360,000 tested, 0.21% active. AID 651644; active = well fitted falling curve with a large enough effect; inconclusive = small, poorly fitted or top-dose-only effect; inactive = no such curve, though single readings can be large or run the other way; also: nearly all actives have a fitted effect of over 50% in size
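Fission yeast RE007 carrying one integrated HIV-1 vpr copy, seeded at OD 0.01 in PMG+AL medium with 23 nL pinned compound. Grown 24 h at 30 degrees; viability read by BacTiter-Glo luminescence after 5 min.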
* = called active by the depositor; ? = inconclusive; / = no result given; [ ] = dose if it differs, or a comment. This is a sample that favours compounds with a hit; in the whole collection about 7.2% have one here. Unless noted, calls follow the shape of the dose curve; as a rule, active = well fitted curve in the direction sought with a large enough effect; inconclusive = small, poorly fitted or top-dose-only effect, or another doubt; inactive = no such curve, though single readings can be large; an effect the other way counts as inactive or inconclusive. % is scaled to controls: 0 for no effect and ±100 for the full control effect; potency is read from the fitted curve at half-maximal effect.

SMILES	FMDV inh	Sm TGR inh	Lassa entry inh	HCV inh	MARV entry inh	RE007 growth inh
CCOc1ccc(CNC(=O)c2ccc3c(c2)N(Cc2ccccc2)CCS3)cc1	13%	-2%	/	/	?	/
O=C(O)CCn1cc(C=C2C(=O)NC(=O)NC2=O)c(-c2ccc(Br)cc2)n1	-2%	0%	23%	18%	?	3%
NS(=O)(=O)c1ccc(CCNc2ncnc3sccc23)cc1	?	0%	?	5.6µM*	?	-9%
CCC(C)N(CCNC(=O)c1ccc2c(c1)NC(=O)c1ccccc1S2)C1CCCCC1 (stereo unspecified)	-19%	-3%	3.2µM*	22µM*	?	5%
O=c1[nH]c(CN2CCN(c3ccc([N+](=O)[O-])cc3)CC2)nc2ccsc12	32µM*	-1%	-2%	?	-28%	10%
c1cc2c(cc1Cn1cnnn1)OCO2	7%	-4%	-2%	22%	?	-7%
COc1ccc(CNC(=O)CSCc2cnn(-c3ccccc3)c2-n2cccc2)cc1OC	16µM*	-12%	?	/	?	/
COc1ccccc1NC(=O)c1ccc(NC(=O)CN2CCCC2)cc1	-4%	1%	12%[46.1 µM]	?	-7%[46.1 µM]	7%
C[C@@H]1CC2=CCCC2[C@]2(O1)C(=O)N(Cc1ccc(F)cc1)c1cccc(Br)c12 (stereo partly specified)	/	/	/	/	8%[14.2 µM]	/
Cc1csc(NC(=O)c2cc3c(s2)CCCCC3)n1	8.9µM*	-2%	2.2µM*	?	?	-19%
CCNc1ncc2nc(-c3cn(C)c4ccccc34)c(=O)n(Cc3cccc(OC)c3)c2n1	-9%	/	/	/	/	/
O=C(Nc1nc(-c2ccccn2)cs1)c1cc(S(=O)(=O)N2CCOCC2)ccc1F	-23%	-7%	/	?	/	3%
c1ccc(-c2ccc(C3=Nn4c(nnc4-c4cccs4)SC3)cc2)cc1	-16%	8%	-24%	?	-7%[46.1 µM]	22%
COc1ccccc1C(=O)NNC(=S)NC(=O)c1sc2ccccc2c1Cl	-24%	-11%	-3%	2%	-12%	1%
CCOC(=O)c1ccccc1NC(=O)c1cnn(-c2ccc(OC)cc2)c1C1CCN(C(=O)OC(C)(C)C)CC1	4%	9%	?	/	/	/
COc1ccc2nc(NC3=NCCC3)sc2c1	26%	12%	-5%	9%	?	-27%
COc1ccc(CNC(=O)c2nc(S(=O)(=O)Cc3ccccc3)ncc2Cl)cc1	22µM*	2.5µM*	?	?	-7%[46.1 µM]	-7%
COC(=O)c1[nH]c2cc(OC)ccc2c1NC(=O)CN1CCOCC1	/	-2%	/	-25%	/	/
COc1ccc(C)cc1Nc1n[n+](-c2ccccc2)c(-c2cc(OC)c(OC)cc2Br)s1	-3%	0%	/	-28%	/	-11%
Cc1cc(OCC(=O)NC2CC(C)(C)NC(C)(C)C2)c(C)cc1Br	-8%	-5%	-11%	10µM*	?	4%
CC(C)=CCCC(C)=CCON=C1C[C@@H](O)[C@@H](O)[C@@H]2[C@H]3C(=O)N(c4cccc(Oc5ccccc5)c4)C(=O)[C@@H]3CC[C@H]12	/	/	/	/	26%[14.2 µM]	/
Cc1ccc(S(=O)(=O)c2c(N)n(/N=C/c3ccco3)c3nc4ccccc4nc23)cc1C	7%	?	-25%	?	7.1µM*	3%
COC(=O)C1=C(C(=O)OC)[C@]2([C@@H]3CCCCN[C@@H](Cc4ccccc4)C(=O)N3Cc3ccccc3)C=C[C@H]1O2	-28%	/	/	7.9µM*	/	-9%
Cc1cc(C)c(C(=O)COC(=O)CN2C(=O)NC3(CCCC3)C2=O)cc1C	-21%	/	-11%	2%	?	10%
CCN1CSC(=S)N(Cc2ccccc2)C1	-21%	-4%	4%[46.1 µM]	11µM*	?	?
Cc1[nH]nc(C(F)(F)F)c1N=NN1CCOCC1	20µM*	/	?	16µM*	?	3%
Cc1cc(C)cc(N2C(=O)NC(=O)/C(=C\c3cc(C)n(C)c3C)C2=O)c1	-18%	/	-4%	-1%	5%[46.1 µM]	11%
CCCn1c(=S)[nH]c2cc(C(=O)N3CCCC(C(=O)OCC)C3)ccc2c1=O (stereo unspecified)	18µM*	1%	-30%	?	?	21%
